According to PubChem BioAssay (EPA / NIEHS):
Active and inactive are the calls of the source. Rule for the calls: active = hit-call score of the fitted dose curve at least 0.9, where 1 is the maximum; inactive = score below 0.9.

biological target: Hepatocyte nuclear factor 6 (Homo sapiens) (UniProt Q9UBC0); test: ATG_HNF6_CIS: Attagene CIS-FACTORIAL HepG2 Assay for human Hepatocyte Nuclear Factor 6 (HNF6) (AID 2282952); details: HepG2 Attagene cis-factorial HNF6 reporter transcription; actives raise or lower the signal
Sequence (Q9UBC0 whole entry, looked up): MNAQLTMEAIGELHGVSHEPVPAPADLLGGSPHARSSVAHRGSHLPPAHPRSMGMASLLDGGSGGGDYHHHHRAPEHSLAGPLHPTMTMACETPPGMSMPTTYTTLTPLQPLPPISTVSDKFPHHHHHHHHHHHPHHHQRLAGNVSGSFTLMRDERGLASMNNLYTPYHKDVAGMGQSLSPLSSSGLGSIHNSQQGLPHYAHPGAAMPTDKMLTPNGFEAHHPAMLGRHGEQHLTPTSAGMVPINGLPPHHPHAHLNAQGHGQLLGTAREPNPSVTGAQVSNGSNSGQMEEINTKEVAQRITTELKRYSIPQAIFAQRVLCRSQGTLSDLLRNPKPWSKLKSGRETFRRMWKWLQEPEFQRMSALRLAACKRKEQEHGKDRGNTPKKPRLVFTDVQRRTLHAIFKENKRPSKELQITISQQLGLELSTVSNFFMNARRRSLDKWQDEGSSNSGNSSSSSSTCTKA
Description: ATG_CIS is a cell-based, multiplexed-readout assay that uses HepG2, a human liver cell line, with measurements taken at 24 hours after chemical dosing in a 24-well plate.ATG_HNF6_CIS is one of 52 assay component(s) measured or calculated from the ATG_CIS assay. It is designed to make measurements of mRNA induction, a form of inducible reporter, as detected with fluorescence intensity signals by Reverse transcription polymerase chain reaction (RT-PCR) and Capillary electrophoresis technology.Data from the assay component ATG_HNF6_CIS was analyzed into 1 assay endpoint. This assay endpoint, ATG_HNF6_CIS, was analyzed with bidirectional fitting relative to DMSO as the negative control and baseline of activity. Using a type of inducible reporter, measures of mRNA for gain or loss-of-signal activity can be used to understand the reporter gene at the transcription factor-level as they relate to the gene ONECUT1. Furthermore, this assay endpoint can be referred to as a primary readout, because this assay has produced multiple assay endpoints where this one serves a reporter gene function. To generalize the intended target to other relatable targets, this assay endpoint is annotated to the dna binding intended target family, where the subfamily is homeobox protein.
Human liver HepG2 cells are transiently transfected with multiple reporter transcription units (MRTUs) in 6-well plates using FuGene 6 reagent (Roche; 3 ml FuGene/1 mg DNA). The MRTU constructs are regulated by a cis-regulating element (promoter). […] A major difference between the CIS and TRANS system is that in CIS activities of endogenous TFs are measured, whereas the TRANS assay evaluates changes in activities of exogenous, chimeric NR-Gal4 proteins. […] At the end of 24 hour incubation, total RNA was isolated using TriZol reagent (Invitrogen). The isolated RNA is then reverse-transcribed using oligo(dT) primer and Mo-MLV reverse transcriptase (Invitrogen) with DNAse I (Ambion) treatment for 30 min. The one-tenth of the produced cDNA was amplified by PCR using Taq DNA polymerase (Invitrogen) and two reporter sequence-specific primers. The PCR products were fluorescently labeled by primer extension with 6-arboxyfluorescein (6-FAM) 5'-labeled reporter sequence-specific primer (2 min at 95 C, 20 s at 68 C and 10 min at 72 C) and these products were digested with 5U of HpaI (New England Biolabs) for 2h at 37 C. The fragments were purified using Qiaquick PCR columns (Qiagen), analyzed on an ABI 3130xL genetic analyzer (Applied Biosystems) with peak positions identified by using a set of X-rhodamine (ROX)-labeled MapMarker1000 molecular weight standards (BioVentures). The raw capillary electrophoresis data was processed using Attagraph software (Attagene).

Structure (SMILES) | outcome
Nc1ccc(O)c([N+](=O)[O-])c1 | inactive
CCC(C)c1ccccc1 (stereo not given) | inactive
CN(C)c1ccc2nc3ccc(=[N+](C)C)cc-3sc2c1 | inactive
Cc1ccccc1CCO | inactive
CC(=O)c1ccc(S(=O)(=O)NC(=O)NC2CCCCC2)cc1 | inactive
CCOC(=O)c1ccc(C)cc1 | inactive
CCC(C)(O)CCCC(C)C (stereo not given) | inactive
CC(C)(CO)COC(=O)C(C)(C)CO | inactive
CCCCOCC(C)O (stereo not given) | inactive
C=C[Si](OCCOC)(OCCOC)OCCOC | inactive
CC1(C)CCC[C@]2(C)[C@H]3CC(=O)O[C@]3(C)CC[C@@H]12 | inactive
C=C1C[C@H]2[C@@H]3C=C(C)C4=CC(=O)CC[C@]4(C)[C@H]3CC[C@]2(C)[C@@]1(OC(C)=O)C(C)=O | inactive
C=CCNCC=C | inactive
CN(C)Cc1cc(CN(C)C)c(O)c(CN(C)C)c1 | inactive
CC(C)CCOCc1ccccc1 | inactive
O=C1c2ccccc2C(=O)c2cc(S(=O)(=O)O)ccc21 | inactive
Cc1noc(NS(=O)(=O)c2ccc(N)cc2)c1C | inactive
Fc1ccc(Br)cc1 | inactive
C=Cc1cccc(C)c1 | inactive
CCCCCCOC(=O)CCCCC(=O)OCCCCCC | inactive

Structure (SMILES) | outcome
C=C(C)C1CC=C(C)C(OC(C)=O)C1 (stereo not given) | inactive
CC(C)=NNC(N)=S | inactive
O=C(O)CC(C(=O)O)S(=O)(=O)O (stereo not given) | inactive
O=C(Nc1ccccc1)c1cc(Cl)ccc1O | inactive
O=S(=O)(O)c1ccc(Nc2nc(Nc3ccc(C=Cc4ccc(Nc5nc(Nc6ccc(S(=O)(=O)O)cc6)nc(N(CCO)CCO)n5)cc4S(=O)(=O)O)c(S(=O)(=O)O)c3)nc(N(CCO)CCO)n2)cc1 | inactive
COc1cc(C)ccc1O | inactive
CC(CC(C)C)=NO | inactive
OCCCc1ccccc1 | inactive
CCCCOCCOC(=O)COc1ccc(Cl)cc1Cl | inactive
CC(=O)OC1CCCCC1C(C)(C)C (stereo not given) | inactive
[Cl][Sc]([Cl])[Cl] | inactive
CC(CC=O)CC(C)(C)C (stereo not given) | inactive
CCCCNS(=O)(=O)c1ccc(C)cc1 | inactive
C=CCCCCCCCCO | inactive
CCOC(=O)C1=NN(c2ccc(Cl)cc2Cl)C(C)(C(=O)OCC)C1 (stereo not given) | inactive
Cn1ccnc1 | inactive
CCOC(=O)CC(=O)c1ccccc1 | inactive
COc1ccc(-c2coc3cc(O)cc(O)c3c2=O)cc1 | inactive
Cc1ccc([N+](=O)[O-])cc1N | inactive
O=C(Oc1ccccc1)c1ccccc1C(=O)Oc1ccccc1 | inactive
